# Several values for one entry are separate records, joined by “and”; a condition that tells them apart may be missing. Equal entries are not always repeated. Results filed as inconclusive are left out. A call without a number means that no potency is given here. A number with no mark means an inactive call. Activity calls are given as the source filed them. Unless noted, calls come from the whole dose curve; as a rule, active = well fitted curve in the direction sought with a large enough effect; inconclusive = small, poorly fitted or top-dose-only effect, or another doubt; inactive = no such curve, though single readings can be large; an effect the other way counts as inactive or inconclusive.
# What was measured:
# [1] = qHTS to identify inhibitors of the type 1 interferon - major histocompatibility complex class I in skeletal muscle: primary screen against the NCATS Mechanism Interrogation Plate v5.0 (MIPE) Libary (AID 1347411); note: nearly all actives have a fitted effect of over 65% in size; note: potency is the fitted concentration of half-maximal effect
# Method in brief: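 HLA-B HiBit myoblasts, dexamethasone-free medium + 4 ng/ml IFN-b, 24 h compound, 11-pt 1:3 from 46 uM final. Readout: Nano-Glo HiBiT lytic luminescence after 10 min lysis, RT.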
# [2] = target: Calcium and integrin-binding protein 1 (Homo sapiens) (UniProt Q99828); experiment: Primary qHTS for Identification of Calcium Integrin Binding Protein 1 (CIB1) Competitor (AID 1508620);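 note: GST tagged CIB1 binding a fluorescein labelled alphaIIb integrin peptide tracer; top concentration of the series differs between compounds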
# Method in brief: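 CIB1-GST (1 uM final) and compound incubated 15 min at room temperature before adding FITC-alphaIIb peptide tracer (100 nM final). Competition for binding read by fluorescence polarization (ex 480, em 540) after another 15 min at room temperature.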
# [3] = Primary qHTS for small molecule stabilizers of the endoplasmic reticulum resident proteome: Secreted ER Calcium Modulated Protein (SERCaMP) assay (AID 1508630)
# Method in brief: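 The SH-SY5Y reporter protocol was run at 3 concentrations up to 38.3 uM (primary) or 11 concentrations (follow-up): 16 h compound, 100 nM thapsigargin for 4 h, then extracellular luciferase luminescence.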
# [4] = Primary qHTS for inhibitors of nuclear receptor binding SET domain protein 2 (NSD2) in an isogenic RCH-ACV NSD2 p.E1099K mutant (9B) (AID 1645876); note: nearly all actives have a fitted effect of over 70% in size; note: potency is the fitted concentration of half-maximal effect
# [5] = target: Cytochrome P450 2C9 (Homo sapiens) (UniProt P11712); experiment: Cytochrome P450 family 2 subfamily C member 9 (CYP2C9) small molecule antagonists: luciferase biochemical (cell-free) qHTS assay (AID 1645842; active = well fitted curve in the direction sought with a large enough effect in the repeat runs; an effect the other way counts as inactive or inconclusive; note: nearly all actives have a fitted effect of over 55% in size; note: potency is the fitted concentration of half-maximal effect; for activity change, negative = inhibition: series mostly up to about 57 µM)
# Method in brief: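 P450-Glo CYP2C9 system: proluciferin substrate with enzyme in mix containing 0.4% BSA, 10 min at room temperature, then NADPH regeneration solution added and incubated 1 h at 37C. Detection reagent stopped reaction; luminescence read after 20 min as RLU.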
# [6] = target: Cytochrome P450 2D6 (Homo sapiens) (UniProt P10635); experiment: Cytochrome P450 family 2 subfamily D member 6 (CYP2D6) small molecule antagonists: luciferase biochemical (cell-free) qHTS assay (AID 1645840; active = well fitted curve in the direction sought with a large enough effect in the repeat runs; an effect the other way counts as inactive or inconclusive; note: nearly all actives have a fitted effect of over 55% in size; note: potency is the fitted concentration of half-maximal effect; for activity change, negative = inhibition: series mostly up to about 57 µM)
# Method in brief: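 P450-Glo CYP2D6 system: proluciferin substrate converted by enzyme to luciferin, read by luminescence proportional to activity. Enzyme-substrate mix with compound 10 min at room temperature, then NADPH regeneration 1 h before detection reagent.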
# [7] = target: N-terminal Xaa-Pro-Lys N-methyltransferase 1 (Homo sapiens) (UniProt Q9BV86); experiment: Confirmatory qHTS for Inhibitors of N-terminal methyltransferase 1 (NTMT1): MTaseGlo Assay (AID 1645874); note: potency is the fitted concentration of half-maximal effect; nearly all actives have a fitted effect of over 65% in size
# Method in brief: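 MTase-Glo luminescence measured SAH formed by 125 nM NTMT1 from 100 uM SAM and 1 uM SPKRIA peptide over 30 min at room temperature, following 15 min compound preincubation. Percent inhibition against no-enzyme and DMSO controls gave 4-parameter Hill fits.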
# Chain of Calcium and integrin-binding protein 1 (Homo sapiens) (Q99828 whole entry, looked up): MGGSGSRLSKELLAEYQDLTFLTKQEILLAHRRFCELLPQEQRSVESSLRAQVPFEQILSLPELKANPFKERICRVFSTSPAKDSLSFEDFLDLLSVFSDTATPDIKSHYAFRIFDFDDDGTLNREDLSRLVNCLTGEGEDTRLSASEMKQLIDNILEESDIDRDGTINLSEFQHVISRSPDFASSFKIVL
# Chain of Cytochrome P450 2C9 (Homo sapiens) (P11712 whole entry, looked up): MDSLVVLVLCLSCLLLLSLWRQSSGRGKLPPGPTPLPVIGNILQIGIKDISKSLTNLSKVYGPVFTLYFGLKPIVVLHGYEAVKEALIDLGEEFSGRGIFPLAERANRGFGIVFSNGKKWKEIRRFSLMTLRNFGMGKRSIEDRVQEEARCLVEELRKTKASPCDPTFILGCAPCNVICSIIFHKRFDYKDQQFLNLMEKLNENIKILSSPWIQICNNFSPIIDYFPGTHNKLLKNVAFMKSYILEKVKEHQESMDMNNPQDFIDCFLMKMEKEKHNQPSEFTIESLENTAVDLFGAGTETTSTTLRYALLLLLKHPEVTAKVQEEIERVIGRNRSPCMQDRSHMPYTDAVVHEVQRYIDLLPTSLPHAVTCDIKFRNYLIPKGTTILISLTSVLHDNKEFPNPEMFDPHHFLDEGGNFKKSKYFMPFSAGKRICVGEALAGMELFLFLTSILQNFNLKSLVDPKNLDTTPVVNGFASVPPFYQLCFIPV
# Chain of Cytochrome P450 2D6 (Homo sapiens) (P10635 whole entry, looked up): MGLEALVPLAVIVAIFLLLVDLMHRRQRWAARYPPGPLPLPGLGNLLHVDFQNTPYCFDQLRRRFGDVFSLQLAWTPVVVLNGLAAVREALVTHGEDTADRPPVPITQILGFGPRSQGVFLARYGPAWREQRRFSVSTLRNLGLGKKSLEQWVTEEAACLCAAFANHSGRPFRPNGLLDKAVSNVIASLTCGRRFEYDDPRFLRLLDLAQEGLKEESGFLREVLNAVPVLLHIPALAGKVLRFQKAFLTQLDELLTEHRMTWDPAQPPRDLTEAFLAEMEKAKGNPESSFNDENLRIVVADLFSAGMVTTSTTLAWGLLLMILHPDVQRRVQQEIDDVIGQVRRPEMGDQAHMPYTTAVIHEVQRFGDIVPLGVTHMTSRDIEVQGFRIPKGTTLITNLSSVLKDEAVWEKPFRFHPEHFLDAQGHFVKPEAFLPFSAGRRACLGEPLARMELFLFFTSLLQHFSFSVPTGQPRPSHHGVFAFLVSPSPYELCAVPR
# Chain of N-terminal Xaa-Pro-Lys N-methyltransferase 1 (Homo sapiens) (Q9BV86 whole entry, looked up): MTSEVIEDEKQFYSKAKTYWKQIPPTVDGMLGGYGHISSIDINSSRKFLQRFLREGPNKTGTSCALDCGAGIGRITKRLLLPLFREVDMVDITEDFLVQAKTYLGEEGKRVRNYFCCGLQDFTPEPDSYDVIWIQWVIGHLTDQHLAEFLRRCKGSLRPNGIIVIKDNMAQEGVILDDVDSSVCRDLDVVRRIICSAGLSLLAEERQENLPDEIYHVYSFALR
smiles,measurement,setting,value
Cc1cc(Nc2cc(N3CCN(C)CC3)nc(Sc3ccc(NC(=O)C4CC4)cc3)n2)n[nH]1,Potency,[1],inactive
same,outcome,[2],inactive
same,Potency,[3],inactive
same,Potency,[4],296 nM (active)
C[C@@H](Oc1cc(-n2cnc3ccc(CN4CCN(C)CC4)cc32)sc1C(N)=O)c1ccccc1C(F)(F)F,Potency,[1],20.8 µM (active)
same,outcome,[2],inactive
same,Potency,[3],inactive
same,Potency,[4],29.5 nM (active)
CC(C)c1ccc(Cn2ccc3c4c(N)nc(NC5CC5)nc4ccc32)cc1,Potency,[1],4.66 µM (active)
same,outcome,[2],inactive
same,Potency,[3],inactive
same,Potency,[4],372 nM (active)
C[C@@H]1COC(Nc2ccc3ncnc(Nc4ccc(OCc5nccs5)c(Cl)c4)c3c2)=N1,Potency,[1],16.5 µM (active)
same,outcome,[2],inactive
same,Potency,[3],inactive
same,Potency,[4],13200 nM (active)
Cn1c(CNc2ccc(C(=N)N)cc2)nc2cc(C(=O)N(CCC(=O)O)c3ccccn3)ccc21,"activity change, negative = inhibition",[1],5.59% [at 0.314 µM]
same,outcome,[2],inactive
same,Potency,[3],inactive
same,Potency,[5],10.7 µM (active)
same,Potency,[4],inactive
CCN1CCN(CC(=O)Nc2ccc(-c3cccc4c(=O)cc(N5CCOCC5)oc34)c3sc4ccccc4c23)CC1,Potency,[1],inactive
same,outcome,[2],inactive
same,Potency,[3],inactive
same,Potency,[4],66.8 nM (active) and 257 nM (active)
COc1cccc(-c2ccc(NC(=O)C3=C(C(=O)O)CCC3)c(F)c2)c1,Potency,[1],inactive
same,outcome,[2],inactive
same,Potency,[3],inactive
same,Potency,[5],21.3 µM (active) and 26.8 µM (active)
same,Potency,[4],5.78 µM (active) and 2.95 µM (active)
O=c1[nH]c(=O)n(C2CCCO2)cc1F (configuration not stated),Potency,[1],inactive
same,outcome,[2],inactive
same,Potency,[3],inactive
same,Potency,[4],inactive
CNC(=O)CN1CCC(Oc2cc3c(Nc4cccc(Cl)c4F)ncnc3cc2OC)CC1,Potency,[1],inactive
same,outcome,[2],inactive
same,Potency,[3],inactive
same,Potency,[5],9.52 µM (active)
same,Potency,[4],16.3 µM (active) and 18.6 µM (active)
O=C(O)[C@H](Cc1c[nH]c2ccccc12)N1C(=O)c2ccccc2C1=O,Potency,[1],inactive
same,outcome,[2],inactive
same,Potency,[3],inactive
same,Potency,[4],inactive
Cn1c2cc(S(C)=O)sc2c2cnn(Cc3cccc(N)c3)c(=O)c21 (configuration not stated),Potency,[1],inactive
same,outcome,[2],inactive
same,Potency,[3],inactive
same,Potency,[5],19 µM (active)
COc1cc2c(Oc3ccc4[nH]c(C)cc4c3F)ncnc2cc1OCCCN1CCCC1,Potency,[1],20.8 µM (active)
same,outcome,[2],inactive
same,Potency,[3],inactive
same,Potency,[4],4.59 µM (active) and 6.61 µM (active)
CC[C@@H]1C(=O)N(C)c2cnc(Nc3ccc(C(=O)NC4CCN(C)CC4)cc3OC)nc2N1C1CCCC1,Potency,[1],16.5 µM (active)
same,outcome,[2],inactive
same,Potency,[3],inactive
same,Potency,[4],37.2 nM (active)
CC(C)C[C@H](NC(=O)CNC(=O)c1cc(Cl)ccc1Cl)B(O)O,Potency,[1],0.104 µM (active)
same,outcome,[2],inactive
same,Potency,[3],inactive
same,Potency,[4],148 nM (active)
CNc1nccc(-c2cccnc2Oc2cc(C(=O)Nc3cccc(C(F)(F)F)c3)ccc2C)n1,Potency,[1],5.87 µM (active)
same,outcome,[2],inactive
same,Potency,[3],inactive
same,Potency,[5],3.01 µM (active)
same,Potency,[4],2.58 µM (active) and 3.72 µM (active)
CN1CCC(CNc2ccc3ncc(-c4cccc(OC(F)(F)F)c4)n3n2)CC1,Potency,[1],14.7 µM (active)
same,outcome,[2],inactive
same,Potency,[3],inactive
same,Potency,[6],2.39 µM (active)
same,Potency,[4],2.58 µM (active) and 4.68 µM (active)
CCN(CC)CCCCNc1ncc2cc(-c3cc(OC)cc(OC)c3)c(NC(=O)NC(C)(C)C)nc2n1,Potency,[1],29.4 µM (active)
same,outcome,[2],inactive
same,Potency,[3],inactive
same,Potency,[4],16.4 µM (active) and 14.8 µM (active)
Cc1cc(Nc2cc(NC(=O)c3c(Cl)cccc3Cl)ccn2)nc(N)n1,Potency,[1],4.66 µM (active)
same,outcome,[2],inactive
same,Potency,[3],inactive
same,Potency,[4],417 nM (active)
COc1ccc(CC2c3cc(OC)c(OC)cc3CC[N+]2(C)CCC(=O)OCCCCCOC(=O)CC[N+]2(C)CCc3cc(OC)c(OC)cc3C2Cc2ccc(OC)c(OC)c2)cc1OC (configuration not stated),Potency,[1],inactive
same,"activity change, negative = inhibition",[2],-3.2% [at 6.45 µM]
same,"activity change, negative = inhibition",[3],101% [at 7.35 µM]
same,Potency,[5],inactive
same,Potency,[4],23500 nM (active)
NC(=O)c1cccc2cn(-c3ccc([C@@H]4CCCNC4)cc3)nc12,Potency,[1],inactive
same,outcome,[2],inactive
same,Potency,[3],inactive
same,Potency,[5],inactive
same,Potency,[4],4.59 µM (active) and 2.63 µM (active)
CC(C)Nc1cc(C(F)(F)F)cc2nc(NC(=O)c3cccnc3)nn12,Potency,[1],inactive
same,outcome,[2],inactive
same,Potency,[3],inactive
same,Potency,[6],inactive
same,Potency,[4],inactive
O=C(NCCCNc1nc(Nc2cccc(NC(=O)N3CCCC3)c2)ncc1I)c1cccs1,Potency,[1],inactive
same,outcome,[2],inactive
same,Potency,[3],inactive
same,Potency,[7],6.76 µM (active)
same,Potency,[4],5.8 µM (active) and 1.48 µM (active)
